SW480 rerep: A quantitative high throughput screen for small molecules that induce DNA re-replication in SW480 colon adenocarcinoma cells; Potency, µM (highest dose often 46.1 µM), for the others: at the top dose re-replication activation, actives largely listed as activators; AID 624297, 2012; actives 1.8% (n = 340,000); SW480 DNA re-replication, Hoechst DNA content imaging, 48 h; also: % of control where 0% means no effect; nearly all actives have a fitted effect of over 55% in size
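Compounds, transferred as 23 nL by pin tool, were incubated with cells for 48 hr; DNA content per nucleus was then quantified by Hoechst staining and fluorescence plate imaging.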
KB-V1 cytotox: qHTS assay for MDR1-selective chemotherapeutics: Primary screen using the drug-selected MDR subline cells KB-V1. Potency, µM (doses to about 46.1 µM), most hits filed as cytotoxic. actives 3.4% (n = 400,000). AID 1347076, 2019. KB-V1 MDR cells viability, CellTiter-Glo, 72 h; also: % is scaled to controls: 0 for no effect and ±100 for the full control effect; nearly all actives have a fitted effect of over 60% in size
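Readout: CellTiter-Glo luminescence, 10 min after addition. Cells: KB-V1 MDR subline, 72 h at 37 degrees C with compound. Analysis: corrected, normalized data fitted to concentration-effect curves.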
HT1080-NT tox: qHTS for induction of synthetic lethality in tumor cells producing 2HG: qHTS for the HT-1080-NT fibrosarcoma cell line. Potency, µM (top dose mostly 46.1 µM), for the others: at the highest dose activity, negative = less viability, actives largely listed as cytotoxic. HT-1080-NT fibrosarcoma viability, CellTiter-Glo ATP luminescence, 48 h. actives 1.6% (n = 360,000);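 also: NT is the 2HG producing partner of a matched IDH1 knockdown line; 0% = DMSO-treated cells and -100% = media-only wells without cells; nearly all actives have a fitted effect of over 55% in size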
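Compounds were tested in concentration-response format on HT-1080-NT cells for 48 hours at 37 degrees C. Cell viability came from CellTiter-Glo luminescence; curves were classified by r2, response magnitude and activity.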
KB-3-1 tox: qHTS assay for MDR1-selective chemotherapeutics: Primary screen using the parental adenocarcinoma cell KB-3-1 | KB-3-1 viability, CellTiter-Glo ATP luminescence, 72 h | Potency, µM (highest dose often 46.1 µM), hits mostly cytotoxic | actives 1.4% (n = 400,000) | AID 1347075, 2019; also: % is scaled to controls: 0 for no effect and ±100 for the full control effect; nearly all actives have a fitted effect of over 60% in size
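Viability of parental KB-3-1 cells, measured by CellTiter-Glo luminescence, followed a 72 h incubation at 37 °C with pinned compounds in phenol-red-free DMEM containing 10% FBS.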
HT1080 IDH1KD tx: qHTS for induction of synthetic lethality in tumor cells producing 2HG: qHTS for the HT-1080-IDH1KD cell line; HT-1080 IDH1 knockdown viability, ATP luminescence, 48 h; Potency, µM (top dose mostly 46.1 µM), for inactives: at the top dose activity, negative = toxicity, actives largely listed as cytotoxic; actives 2% (n = 360,000); AID 686971, 2013;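 also: 0% = DMSO wells and -100% = cell-free medium wells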
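In this qHTS, HT-1080 cells depleted of IDH1 are exposed for 48 h at 37 °C to compound titrations. Toxicity is scored from CellTiter-Glo luminescence, with DMSO as full viability and medium alone as none.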
MCF10A rereplic: A quantitative high throughput screen for small molecules that induce DNA re-replication in MCF 10a normal breast cells; Potency, µM (series often up to 46.1 µM), for the others: top-dose activity, positive = re-replication, hits mostly activators; MCF 10A DNA re-replication, Hoechst nuclear intensity, 48 h; actives 2.9% (n = 350,000); also: % of control where 0% means no effect; nearly all actives have a fitted effect of over 50% in size
Active calls of the source: *; i = inactive; ? = inconclusive; . = not tested or not shown. A selection: hits, their analogues and other compounds. The true share with any hit is near 7.9%. Calls follow the shape of the dose curve; as a rule, active = well fitted curve in the direction sought with a large enough effect; inconclusive = small, poorly fitted or top-dose-only effect, or another doubt; inactive = no such curve, though single readings can be large; an effect the other way counts as inactive or inconclusive. Potency is read from the fitted curve at half-maximal effect.

SMILES	SW480 rerep	KB-V1 cytotox	HT1080-NT tox	KB-3-1 tox	HT1080 IDH1KD tx	MCF10A rereplic
CCOC(=O)c1c(C)n(CCO)c2ccc(O)cc12	-4%	i	26%	i	-2%	-21%
Cc1cc(Cl)c2oc(C(=O)N3CCN(c4ccncc4)CC3)c(C)c2c1	12µM*	?	12µM*	?	12µM*	5.8µM*
CC(=O)Nc1ccc(Nc2nc(-c3c(C)nc4ccccn34)cs2)cc1	?	?	?	?	2.9µM*	?
COc1ccc(-c2c(-c3ccsc3)oc3ccc(N4CCOCC4)cc23)cn1	4%	i	0%	i	4%	18µM*
CC(C)Nc1nc(Nc2ccccc2Cl)c2sccc2n1	.	?	-25%	i	0%	.
COc1ccc(N2CCN(C(=O)c3ccc(-c4nc(COc5ccccc5)c(C)o4)cc3)CC2)cc1	.	i	.	i	.	.
COc1ccc(CCNc2nc3c(c(=O)n(C)c(=O)n3C)n2C)cc1OC	-3%	15µM*	4%	i	12%	6%
Cn1cc(CCNC(=O)CC2C(=O)NCCN2Cc2cccc(Oc3ccccc3)c2)cn1 (centres undefined)	26µM*	i	-4%	?	?	?
Cc1cc(NC(=O)CSc2ccccc2)no1	-13%	i	-6%	i	-2%	0%
O=C(Cc1ccc(F)cc1)NCCc1csc2nc(-c3ccccc3F)nn12	.	i	.	i	.	.
CN(C)c1nc(N/N=C/c2c[nH]c3ccccc23)nc(N2CCOCC2)n1	15µM*	i	-19%	i	-19%	19%
CN(C)S(=O)(=O)c1cccc(-c2nn(-c3ccccc3)cc2/C=C(\C#N)c2nc3ccccc3[nH]2)c1	?	i	-1%	i	3%	3.3µM*
CCOC(=O)CSc1nc2ccc(NC(=O)COc3ccc(F)cc3)cc2s1	.	i	.	i	.	.
O=C(/C=C/c1ccccc1)NC(=S)Nc1ccc2c3c(cccc13)CC2	-2%	i	13%	4.1µM*	21%	?
N#CC1(Nc2ccc3ccccc3c2)CCCC1	-9%	i	-1%	i	1%	-10%
O=C1C2C3C=CC(C3=C(c3ccccc3)c3ccccc3)C2C(=O)N1Cc1ccccc1 (centres undefined)	?	23µM*	-14%	?	?	?
CN1CCN(C(=O)CCN2C(=O)S/C(=C/c3ccc(Cl)cc3)C2=O)CC1	-5%	?	21%	i	10%	?
O=C(Nc1nc(-c2cccs2)cs1)c1ccc([N+](=O)[O-])o1	7.3µM*	21µM*	?	6.5µM*	?	2.9µM*
O=C(CSc1oc(-c2ccc(F)cc2)nc1S(=O)(=O)c1ccccc1)NC1CCCCC1	.	i	.	i	.	.
Cc1cc2c(cc1C)C(=O)CCC2	.	i	1%	i	18%	.
CCOc1ccc(Br)cc1C1=NN(C(C)=O)C(c2ccc([N+](=O)[O-])s2)O1 (centres undefined)	8.2µM*	i	23µM*	?	?	?
Cn1ncc(Cl)c1C(=O)NCc1ccc(Cl)cc1	?	3.7µM*	-1%	?	-5%	-67%
N#C/C(=C/c1ccc(N2CCCCCC2)o1)c1ccc(Cl)cc1	13µM*	i	5.6µM*	i	2.2µM*	2.9µM*
O=S(=O)(NCCN1CCOCC1)c1ccc2ccccc2c1	?	i	2%	i	-6%	37%
O=S(=O)(NCCc1ccc(Cl)cc1)c1ccc(N2CCCCS2(=O)=O)cc1	.	i	.	i	.	.
SMILES	SW480 rerep	KB-V1 cytotox	HT1080-NT tox	KB-3-1 tox	HT1080 IDH1KD tx	MCF10A rereplic
Cc1cc(C)n(-c2nc3ccccc3nc2N2CCCCCC2)n1	4%	i	7%	i	11%	14%
CCCCCc1c(-c2ccc(F)cc2)ncn1CCc1ccccc1OC	.	12µM*	?	18µM*	?	.
Clc1ccccc1Nc1ncnc2c1nc1n2CCCCC1	.	i	.	i	.	.
COc1cc(OC)c2c(C)c(CC(=O)NCCc3ccccc3OC)c(=O)oc2c1	.	i	.	i	.	.
COc1cc(N=Nc2ccccc2C(=O)O)ccc1O	1%	i	-4%	i	-8%	18µM*
Cc1cc(C)c2nc(-c3ccccn3)cc(C(=O)NCCc3ccc(S(N)(=O)=O)cc3)c2c1	?	i	-19%	i	?	?
Oc1ccc(C[C@H]2CNC(=S)N2CC2CCCN2C[C@H](Cc2ccc(O)cc2)N2C[C@H](Cc3ccc(O)cc3)N(CC3CCCCC3)C2=S)cc1 (some centres undefined)	?	i	16µM*	?	?	12µM*
Cc1c(-c2ccccc2)sc2nc[nH]c(=S)c12	-4%	12µM*	19%	?	-11%	3%
CC(=O)Nc1cc(-c2cccc(C(=O)NCCO)c2)cn2c(-c3cccc(C(F)(F)F)c3)cnc12	.	i	23µM*	i	?	.
O=C(NN=C1CCCC1)c1[nH]c2ccc(Cl)cc2c1-c1ccccc1	?	?	?	i	12µM*	2.9µM*
